Experimental data reported in PubChem BioAssay AID623911 (Vanderbilt High Throughput Screening Facility, 2012).
Hit rate of the full screen: of about 2,100 compounds, about 770 (37%) were called active.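 Rule for the calls: active = by-eye trace score of 1 for enhancers or -1 for inhibitors, so actives lie on both sides (some results past the limit were not filed as active); inactive = score 0, or 3 fluorescent, or 4 baseline rise.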 The list shows a part of the results.

biological target: G protein-activated inward rectifier potassium channel 2 (Homo sapiens) + G protein-activated inward rectifier potassium channel 1 (Homo sapiens) (UniProt P48051+P48549); assay: GIRK1/2 thallium flux modulators, retest, confirmation, cell-based, HEK293 rmGlu8/hGIRK1/2, FluoZin-2 (AID 623911); conditions: HEK293 rmGlu8/hGIRK1/2, thallium flux FluoZin-2; actives lie on both sides; glutamate co-added at its EC20 level
Sequence (P48051 whole entry, looked up): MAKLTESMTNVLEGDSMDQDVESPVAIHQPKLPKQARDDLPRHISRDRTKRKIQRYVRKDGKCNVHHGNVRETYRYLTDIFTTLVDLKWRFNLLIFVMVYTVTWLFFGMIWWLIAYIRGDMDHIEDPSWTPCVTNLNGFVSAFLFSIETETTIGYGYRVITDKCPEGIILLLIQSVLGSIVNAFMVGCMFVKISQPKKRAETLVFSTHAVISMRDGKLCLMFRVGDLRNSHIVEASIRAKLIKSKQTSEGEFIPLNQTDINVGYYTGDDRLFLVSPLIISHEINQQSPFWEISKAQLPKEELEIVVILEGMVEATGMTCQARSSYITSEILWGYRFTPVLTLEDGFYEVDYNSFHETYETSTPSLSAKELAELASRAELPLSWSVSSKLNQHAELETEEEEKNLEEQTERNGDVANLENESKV
Sequence (P48549 whole entry, looked up): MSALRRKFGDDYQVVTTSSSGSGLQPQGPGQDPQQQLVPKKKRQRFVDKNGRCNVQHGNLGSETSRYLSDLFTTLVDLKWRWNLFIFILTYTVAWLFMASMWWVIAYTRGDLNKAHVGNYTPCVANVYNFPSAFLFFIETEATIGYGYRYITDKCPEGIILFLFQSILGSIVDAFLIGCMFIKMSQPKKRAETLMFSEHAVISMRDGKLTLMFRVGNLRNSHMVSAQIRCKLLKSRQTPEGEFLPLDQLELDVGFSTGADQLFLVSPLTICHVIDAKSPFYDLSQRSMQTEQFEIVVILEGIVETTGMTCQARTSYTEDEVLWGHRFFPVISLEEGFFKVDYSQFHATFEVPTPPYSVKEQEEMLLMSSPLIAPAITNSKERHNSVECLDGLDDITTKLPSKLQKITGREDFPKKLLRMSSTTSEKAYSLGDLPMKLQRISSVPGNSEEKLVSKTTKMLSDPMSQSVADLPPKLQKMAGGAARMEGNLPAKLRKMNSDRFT

SMILES	manual score
O=C(NC(=S)Nc1ccc(N2CCOCC2)cc1)c1cccc(Cl)c1	0.5 (inactive)
Cc1cc(C)c2[nH]c(=S)cc(C)c2c1	1 (active)
COC(=O)c1ccc(NC(=S)NC(=O)c2cc(-c3ccccc3)nc3ccccc23)cc1	0 (inactive)
CCC(=O)Nc1nc2ccc3nc(C)sc3c2s1	0 (inactive)
CCCc1nnc2n1N=C(c1ccc(OC)c(OC)c1)CS2	0 (inactive)
Cc1cccc(C(=O)CC(=O)c2cc(Cl)ccc2O)c1	0.5 (inactive)
O=C(NN=C(Cc1ccccc1)Cc1ccccc1)c1ccc(F)cc1	1 (active)
CCOC(=O)C1=C(C)NC2=C(C(=O)C(C(=O)OCC)C(c3cccc(OC)c3)C2)C1c1ccccn1 (stereo not given)	0 (inactive)
C=C(C)CNC(=S)N/N=C(\C)c1ccc(Cl)s1	1 (active)
COC(=O)c1ccccc1NC(=O)Nc1cnccn1	0.5 (inactive)
Cc1ccc(C(=O)NNC(=S)NC(=O)c2ccc(Cl)cc2)cc1	1 (active)
Fc1ccc2nc(Nc3nc4c(F)cccc4s3)sc2c1	1 (active)
CCOC(=O)C1=C(C)NC2=C(C(=O)CC(c3ccc(OC)c(OC)c3)C2)C1c1ccc(C)o1 (stereo not given)	0 (inactive)
O=C(Nc1nc2ccc(Cl)cc2s1)c1ccc(Br)o1	0 (inactive)
CCc1nnc(NC(=O)CSc2nnc(C3CCCCC3)n2-c2cccc(Cl)c2)s1	0 (inactive)
CNC(=S)SCCOc1ccc(C)cc1	3 (inactive)
CC1CC(C)CN(Cc2nc(N)nc(Nc3ccc4ccccc4c3)n2)C1 (stereo not given)	0 (inactive)
O=C(CSc1nc2ccccc2c(=O)n1CC1CCCO1)N1CCN(c2ccccc2)CC1 (stereo not given)	0 (inactive)
O=C(COc1ccccc1)NC(=S)Nc1ccc2c(c1)Cc1ccccc1-2	0 (inactive)
COc1ccc2nc(/N=C/c3c(C)[nH]n(-c4ccc(C)cc4)c3=O)sc2c1	1 (active)
CCc1ccc2c(c1)c(N=NC1=NC(=O)CS1)c(O)n2CC	1 (active)
CCC(C)(C)NC(=O)C(c1ccc(F)cc1)N(Cc1ccco1)C(=O)c1cnccn1 (stereo not given)	0 (inactive)

SMILES	manual score
Cc1cc([N+](=O)[O-])ccc1NC(=S)NC(=O)Cc1ccccc1	0 (inactive)
O=C(N/N=C(\c1ccccc1)c1cccnc1)C(O)(c1ccccc1)c1ccccc1	-1 (active)
O=C(NC(=S)N1CCCc2ccccc21)c1ccc(Cl)cc1	1 (active)
O=C(c1ccc(CS(=O)(=O)c2ccc(Br)cc2)o1)N1CCN(c2ncccn2)CC1	0 (inactive)
CCOC(=O)c1ccc(NC(=S)NC(=O)COc2ccccc2)cc1	0.5 (inactive)
Cc1ccc(NC(=S)NNc2ncc(C(F)(F)F)cc2Cl)c(C)c1	0 (inactive)
CCCCN(Cc1ccccc1)S(=O)(=O)c1ccc2[nH]c(=O)oc2c1	0 (inactive)
COC(=O)[C@H](Cc1ccccc1)NC(=O)NCCC1=CCCCC1	1 (active)
COC(=O)CSc1nc2ncccc2[nH]1	0 (inactive)
CC(C)C(=O)NC(=S)N(Cc1ccccc1)Cc1ccccc1	1 (active)
COC(=O)c1ccc2c(=O)n(CC3CCCO3)c(=S)[nH]c2c1 (stereo not given)	0 (inactive)
COc1ccc2nc(N=Nc3ccc(O)c4ccccc34)sc2c1	0 (inactive)
CCOC(=O)C(C)Sc1nc2c(cnn2-c2ccc(C)cc2)c(=O)[nH]1 (stereo not given)	0 (inactive)
O=C1NC(=S)SC1=C1CCCCCC1	1 (active)
Cc1ccc(OCCCC(=O)Nc2nccs2)cc1	0 (inactive)
CSc1ccccc1NC(=O)Nc1ccc(Cl)cc1	1 (active)
Cc1ccccc1NC1=NC(=S)N(c2ccccc2)C12CCOC(C)(C)C2 (stereo not given)	1 (active)
CC(=O)CN1Cc2ccccc2/C1=N\C(=O)Nc1ccccc1	0 (inactive)
CCOC(=O)C1(C(C)(C)CC)CC(CSc2nc3ccccc3[nH]2)OC1=O (stereo not given)	-1 (active)
Cn1cc(S(=O)(=O)Nc2ccc(F)cc2F)c(=O)n(C)c1=O	0 (inactive)
COc1ccc(-c2nnc(NC(=O)c3ccc(S(=O)(=O)N4CCc5ccccc5C4)cc3)o2)cc1	0 (inactive)
COc1ccc(/C=N/n2c(SC)nnc2-c2ccccc2)c(OC)c1OC	-1 (active)

SMILES	manual score
Cc1ccc(-c2[nH]n3c(=O)c4c(nc3c2C)CCCC4)cc1	0 (inactive)
CN(C)c1nc2ccccc2c(N)c1-c1ccccc1	-1 (active)
Cc1ccccc1NC1=C(Cl)C(=O)OC1OC(=O)c1ccco1 (stereo not given)	0 (inactive)
COc1ccc(CCC(=O)NCc2cnn(C)c2)cc1	0 (inactive)
CN1/C(=C\C=C2/C(=O)Oc3ccccc3C2=O)C(C)(C)c2ccccc21	3 (inactive)
COc1ccc(NC(=O)COC(=O)CC23CC4CC(CC(C4)C2)C3)c([N+](=O)[O-])c1	0 (inactive)
CCOC(=O)C(CCCCOc1cccc(CC)c1)C(=O)OCC	0 (inactive)
CC1(C)Cc2ccccc2-c2nnc(SCC(=O)N3CCN(c4ccccc4)CC3)n21	0 (inactive)
COc1cccc(-c2nnc(Nc3nc4c(F)cccc4s3)o2)c1	1 (active)
COc1cc(OC)c(NC(=O)CCNC(=O)Cn2cnc3ccccc3c2=O)cc1Cl	0 (inactive)
C=CCn1c(SCC(=O)Nc2sccc2C(N)=O)nc2ccc(Cl)cc2c1=O	0 (inactive)
Cc1ccccc1C(=O)N/N=C/c1ccc([N+](=O)[O-])s1	0 (inactive)
C/C(CC(=O)NCC(C)C)=N\NC(=O)COc1cc(C)c(Br)cc1Br	1 (active)
COc1ccccc1NC(=S)NCCc1ccc(Cl)cc1	0 (inactive)
CCOc1ccc(-c2nc(-c3ccc(OC)cc3)no2)cc1OCC	0 (inactive)
CN(C(=S)NC(=O)c1ccccc1Br)C1CCCCC1	1 (active)
Cc1ccc(-c2nnc(SCC(=O)Nc3cccc(C(=O)N4CCOCC4)c3)n2C)cc1	-0.5 (inactive)
O=C(Nc1nnc(SCc2ccc(F)cc2)s1)C1CC(=O)N(c2ccc3c(c2)OCCO3)C1 (stereo not given)	0 (inactive)
O=c1c2cc(Br)ccc2nc(-c2cccc(C(F)(F)F)c2)n1O	1 (active)
c1ccc2c(NC3CCCC3)nnc(NC3CCCC3)c2c1	-1 (active)
COc1ccc(C(=S)Nc2ccc(N(C)C)cc2)cc1	0 (inactive)
